PMC4336329 (PLoS ONE, 2015)
Out of some 310,000 compounds screened, about 14,000 (4.5%) showed an effect of 50% or more. Effects have a minus sign here. The full list was thinned out, with strong results kept by preference.

target: human ether-à-go-go-related gene (hERG) potassium channel (human, UniProt Q12809); assay: primary screen, population patch clamp on CHO cells stably expressing hERG; higher = less effect of the substance
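Note: peak tail current of the secondary pulse compared with the same well before compound.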

human ether-à-go-go-related gene (hERG) potassium channel, sequence (Q12809 whole entry, looked up): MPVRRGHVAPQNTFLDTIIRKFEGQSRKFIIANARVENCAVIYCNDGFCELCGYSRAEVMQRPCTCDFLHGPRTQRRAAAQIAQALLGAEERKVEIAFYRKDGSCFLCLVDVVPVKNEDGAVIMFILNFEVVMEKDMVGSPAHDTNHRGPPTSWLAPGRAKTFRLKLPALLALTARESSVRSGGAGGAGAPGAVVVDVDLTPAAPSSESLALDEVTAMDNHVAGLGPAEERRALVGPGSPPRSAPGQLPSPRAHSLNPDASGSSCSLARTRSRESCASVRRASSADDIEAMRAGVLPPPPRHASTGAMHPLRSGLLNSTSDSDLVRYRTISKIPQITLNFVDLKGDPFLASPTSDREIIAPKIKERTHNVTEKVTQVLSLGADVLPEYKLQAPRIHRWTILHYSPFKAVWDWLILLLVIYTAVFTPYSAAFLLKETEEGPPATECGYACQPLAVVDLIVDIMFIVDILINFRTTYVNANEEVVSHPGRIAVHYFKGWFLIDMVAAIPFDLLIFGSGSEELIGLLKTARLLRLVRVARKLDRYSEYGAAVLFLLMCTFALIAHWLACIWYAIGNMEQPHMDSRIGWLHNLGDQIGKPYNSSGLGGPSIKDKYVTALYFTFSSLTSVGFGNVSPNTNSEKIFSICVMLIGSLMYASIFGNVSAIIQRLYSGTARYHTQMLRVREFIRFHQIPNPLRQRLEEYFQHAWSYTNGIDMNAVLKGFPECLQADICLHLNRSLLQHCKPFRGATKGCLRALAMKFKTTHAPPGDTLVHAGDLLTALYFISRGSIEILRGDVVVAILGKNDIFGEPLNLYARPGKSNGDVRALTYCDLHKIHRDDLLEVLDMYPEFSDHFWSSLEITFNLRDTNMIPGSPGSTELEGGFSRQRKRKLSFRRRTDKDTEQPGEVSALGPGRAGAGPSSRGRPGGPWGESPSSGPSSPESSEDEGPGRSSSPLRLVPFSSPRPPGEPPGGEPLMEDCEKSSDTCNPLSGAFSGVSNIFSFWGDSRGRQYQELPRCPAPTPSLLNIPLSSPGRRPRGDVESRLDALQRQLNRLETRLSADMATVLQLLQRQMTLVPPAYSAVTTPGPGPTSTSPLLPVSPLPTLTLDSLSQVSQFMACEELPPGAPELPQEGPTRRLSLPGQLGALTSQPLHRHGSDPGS

Point of comparison: `CCOC(=O)c1ccc(CNC(=O)CSc2nnc(-c3ccncc3)o2)cc1`, “hERG current change (%, negative = inhibition) at 10uM” value -1.31%. Against it:
- COc1cccc(C2c3[nH]c4ccccc4c3C[C@H]3C(=O)N(CCCO)CC(=O)N23)c1OC (stereo partly drawn) — lower, -6.83%
- CC1(c2nnc(Cc3ccccc3)o2)CC(c2ccccc2F)=NO1 (stereo not drawn) — lower, -12.6%
- CC(C)Sc1nc(N2CCOCC2)c2c(c1C#N)CC(C)(C)SC2 — higher, 5.69%
- CC1=C(C(N)=O)C(c2ccccc2)n2nc(-c3ccncc3)nc2N1 (stereo not drawn) — higher, 11.2%
- COC(=O)C1C2CCC(C2)C1C(=O)OCC(=O)c1ccc(C)cc1 (stereo not drawn) — lower, -19.5%
- CC1(C)CC(=O)C=C(Nc2ccc([N+](=O)[O-])cc2)C1 — lower, -16.6%
- COc1ccc(NC(=O)CCOc2ccc(C)cc2)cc1S(=O)(=O)N1CCOCC1 — lower, -34.9%
- COc1ccc(C(=S)N2CCCC2)cc1C — higher, 4.72%
- CCCCCCOC(=O)c1ccc(NC(=O)c2cc(OC)c(OC)c(OC)c2Br)cc1 — higher, 5.84%
- COc1ccc(CNC/C=C/c2ccccc2)cc1.Cl — lower, -42.2%
- COc1ccc(CCNC/C=C/c2ccccc2)cc1.Cl — lower, -51.4%
- Cl.NS(=O)(=O)c1ccc(CCNC/C=C/c2ccccc2)cc1 — lower, -48.7%
- Cc1nn(C)c(C)c1CNC(=O)Nc1ccc2c(c1)OCO2 — higher, 12%
- CC(NC(=O)CN(C)S(=O)(=O)c1ccc(F)cc1)C1CC2CCC1C2 (stereo not drawn) — lower, -2.34%
- O=C(CCSCCc1ccccn1)Nc1c(F)c(F)c(F)c(F)c1F — lower, -23.3%
- CC(C)Nc1cc(C(C)(C)C)nc2c(-c3ccccc3)cnn12 — higher, 8.72%
- CCC(C)(C)n1nnnc1C(c1ccc(C)cc1)N1CCSCC1 (stereo not drawn) — lower, -55.1%
- CCC(C)(C)n1nnnc1C(C(C)C)N1CCN(C)CC1.Cl (stereo not drawn) — higher, 6.63%
- CCC(C)(C)n1nnnc1C(c1ccc(C)cc1)N1CCCC1.Cl (stereo not drawn) — lower, -11.7%
- CC(C)(C)n1nnnc1C(c1ccc(Cl)cc1)N1CCSCC1 (stereo not drawn) — higher, -0.553%
- CCC(C)(C)n1nnnc1C(C(C)C)N1CCC(C(N)=O)CC1 (stereo not drawn) — higher, 10.4%
- CCC(C)(C)n1nnnc1C(C(C)C)N1CCSCC1 (stereo not drawn) — lower, -61.6%
- N#C/C(=C/c1ccc2c(c1)OCO2)C(=O)Nc1ccc(O)cc1 — higher, -0.516%
- COc1ccc(NC(C)=O)cc1S(=O)(=O)N(C)Cc1c(C)nn(-c2ccccc2)c1C — lower, -13%
- COCC(C)OC(=O)/C(C#N)=C\c1coc2ccc(C)cc2c1=O (stereo not drawn) — lower, -20.9%
- CC(C)(C)c1ccccc1NC(=S)NC1CCCC1 — higher, 1.41%
- COc1ccc(N2C(=O)CCC(C(=O)N3CCC(C(N)=O)CC3)C2c2ccc(F)cc2)cc1 (stereo not drawn) — lower, -2.18%
- Cc1c(CCOC(=O)CC23CC4CC(CC(C)(C4)C2)C3)sc[n+]1CC(=O)c1ccccc1.[Br-] — lower, -56.8%
- Cc1c(CCOC(=O)CC23CC4CC(CC(C4)C2)C3)sc[n+]1CC(=O)c1ccccc1.[Br-] — lower, -59.4%
- Cc1c(CCOC(=O)C23CC4CC(CC(C)(C4)C2)C3)sc[n+]1Cc1ccccc1.[Cl-] — lower, -34.5%
- Cc1c(CCO)sc[n+]1CC(=O)OCCC12CC3CC(CC(C3)C1)C2.[Cl-] — higher, 11.8%
- Cc1c(CCOC(=O)C23CC4(C)CC(C)(CC(C)(C4)C2)C3)sc[n+]1CC(=O)c1ccccc1.[Br-] — lower, -19.5%
- Cc1c(CCOC(=O)C23CC4CC(CC(C)(C4)C2)C3)sc[n+]1CC(=O)c1ccccc1.[Br-] — lower, -26.7%
- Cc1ncc(C[n+]2csc(CCOC(=O)CC34CC5CC(CC(C5)C3)C4)c2C)c(N)n1.Cl.[Cl-] — lower, -4.79%
- Cc1c(CCOC(=O)C2C3CC4CC(C3)CC2C4)sc[n+]1CC(=O)c1ccc(Br)cc1.[Br-] (stereo not drawn) — lower, -31.4%
- Cc1c(CCOC(=O)CC23CC4CC(CC(C4)C2)C3)sc[n+]1Cc1ccccc1.[Cl-] — lower, -42.1%
- Cc1c(CCOC(=O)CC23CC4CC(CC(C)(C4)C2)C3)sc[n+]1Cc1ccc([N+](=O)[O-])cc1.[Br-] — lower, -87.8%
- Cc1c(CCO)sc[n+]1CC(=O)OC12CC3CC(CC(C3)C1)C2.[Cl-] — higher, 19.8%
- Cc1c(CCOC(=O)CC23CC4CC(CC(C4)C2)C3)sc[n+]1CC(=O)c1ccc(Br)cc1.[Br-] — lower, -75.1%
- c1ccc(N2CCN(c3nc4cc5c(cc4s3)OCO5)CC2)cc1 — lower, -11.2%
- CCC(CC)c1nnc(NC(=O)c2c(-c3ccccc3)noc2C)s1 — lower, -9.78%
